Measurements reported in PubChem BioAssay (EPA / NIEHS).
Calls of active or inactive are those of the source. The calls were made as follows: active = hit-call score of the fitted dose curve at least 0.9, where 1 is the maximum; inactive = score below 0.9.

Tests used:
Conditions in all cases: mRNA level, 48 h; actives raise or lower the signal
[1] = read-out: Cytochrome P450 (CYP1A2), CYP1A2 (gene 1544); experiment: LTEA_HepaRG_CYP1A2: Life Technologies and Expression Analysis (LTEA) Assay for Cytochrome P450 (CYP1A2) using HepaRG (AID 2283479)
Procedure, shortened: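 CYP1A2 transcript induction or loss, quantified by Fluidigm qRT-PCR against three housekeeping genes, was fitted bidirectionally against 0.5% DMSO controls. Human HepaRG cells received eight half-log concentrations from 100 uM over 48 h.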

[2] = read-out: cysteine-aspartic acid protease (CASP8), CASP8 (gene 841); experiment: LTEA_HepaRG_CASP8: Life Technologies and Expression Analysis (LTEA) Assay for cysteine-aspartic acid protease (CASP8) using HepaRG (AID 2283480)
Procedure, shortened: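 HepaRG, 48 h exposure, duplicate wells; 8 conc, half-log from 100 uM, 0.5% DMSO. Serum-free induction medium. CASP8 mRNA by TaqMan qRT-PCR, norm. ACTB/GAPDH/POLR2A; gain/loss fitted vs DMSO.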

[3] = read-out: Cytochrome P450 2C19 (Homo sapiens) (UniProt P33261); experiment: LTEA_HepaRG_CYP2C19: Life Technologies and Expression Analysis (LTEA) Assay for CYP2C19 using HepaRG (AID 2283482)
Procedure, shortened: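 Transcript levels of CYP2C19 were quantified by qRT-PCR after HepaRG cells were treated for 48 hours with test chemicals up to 100 uM (eight half-log concentrations, 0.5% DMSO vehicle). Gain or loss of signal was fitted relative to DMSO.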

[4] = read-out: CYP2C8 (gene 1558); experiment: LTEA_HepaRG_CYP2C8: Life Technologies and Expression Analysis (LTEA) Assay for CYP2C8 using HepaRG (AID 2283483)
Procedure, shortened: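 CYP2C8 mRNA induction or loss, by qRT-PCR normalized to ACTB/GAPDH/POLR2A, is read in HepaRG cells after 48 h treatment. Concentrations run from 100 uM down in half-log dilutions, with 0.5% DMSO as vehicle and baseline.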

[5] = read-out: CYP2C9 (gene 1559); experiment: LTEA_HepaRG_CYP2C9: Life Technologies and Expression Analysis (LTEA) Assay for CYP2C9 using HepaRG (AID 2283484)
Procedure, shortened: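 Cells plated 48 h, switched to serum-free induction medium, then treated in duplicate for 48 h at eight concentrations (max 100 uM, 0.5% DMSO). RNA then analysed by qRT-PCR for CYP2C9; curves fitted in both directions relative to DMSO.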

[6] = read-out: CYP2E1 (gene 1571); experiment: LTEA_HepaRG_CYP2E1: Life Technologies and Expression Analysis (LTEA) Assay for CYP2E1 using HepaRG (AID 2283485)
Procedure, shortened: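 HepaRG cells in serum-free induction medium exposed 48 h to test chemicals, 8 half-log concentrations up to 100 uM in 0.5% DMSO, duplicate. CYP2E1 mRNA by qRT-PCR, normalized to ACTB, GAPDH, POLR2A; bidirectional fit versus DMSO.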

[7] = read-out: CYP4A11 (gene 1579); experiment: LTEA_HepaRG_CYP4A11: Life Technologies and Expression Analysis (LTEA) Assay for CYP4A11 using HepaRG (AID 2283486)
Procedure, shortened: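 HepaRG, 48 h chem exposure, 8 conc (100 uM top, half-log), 0.5% DMSO vehicle; qRT-PCR readout, housekeeping-gene normalized; bidirectional curve fit vs DMSO baseline.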

[8] = read-out: Cytochrome P450 3A4 (Homo sapiens) (UniProt P08684); experiment: LTEA_HepaRG_CYP3A4: Life Technologies and Expression Analysis (LTEA) Assay for CYP3A4 using HepaRG (AID 2283487)
Procedure, shortened: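 Differentiated HepaRG cells in serum-free induction medium exposed in duplicate for 48 h to 8 half-log concentrations up to 100 uM in 0.5% DMSO. CYP3A4 mRNA measured by qRT-PCR normalized to ACTB, GAPDH and POLR2A; bidirectional fit versus DMSO.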

[9] = read-out: DNA damage-inducible transcript 3 (DDIT3), DDIT3 (gene 1649); experiment: LTEA_HepaRG_DDIT3: Life Technologies and Expression Analysis (LTEA) Assay for DNA damage-inducible transcript 3 (DDIT3) using HepaRG (AID 2283488)
Procedure, shortened: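 Differentiated human HepaRG cells in serum-free induction medium were exposed in duplicate for 48 h to 8 concentrations (top 100 uM, half-log steps, 0.5% DMSO). DDIT3 mRNA measured by TaqMan qRT-PCR, normalized to ACTB/GAPDH/POLR2A; bidirectional fit versus DMSO.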

[10] = read-out: Cytochrome P450 (CYP2B6), CYP2B6 (gene 1555); experiment: LTEA_HepaRG_CYP2B6: Life Technologies and Expression Analysis (LTEA) Assay for Cytochrome P450 (CYP2B6) using HepaRG (AID 2283481)
Procedure, shortened: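 HepaRG cells plated 48 h, switched to serum-free induction medium, then dosed 48 h (8 points, half-log from 100 uM, 0.5% DMSO). RNA isolated; CYP2B6 expression measured by qRT-PCR; gain or loss fitted relative to DMSO.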

Measured: AC50

Cytochrome P450 3A4 (Homo sapiens), sequence (P08684 whole entry, looked up): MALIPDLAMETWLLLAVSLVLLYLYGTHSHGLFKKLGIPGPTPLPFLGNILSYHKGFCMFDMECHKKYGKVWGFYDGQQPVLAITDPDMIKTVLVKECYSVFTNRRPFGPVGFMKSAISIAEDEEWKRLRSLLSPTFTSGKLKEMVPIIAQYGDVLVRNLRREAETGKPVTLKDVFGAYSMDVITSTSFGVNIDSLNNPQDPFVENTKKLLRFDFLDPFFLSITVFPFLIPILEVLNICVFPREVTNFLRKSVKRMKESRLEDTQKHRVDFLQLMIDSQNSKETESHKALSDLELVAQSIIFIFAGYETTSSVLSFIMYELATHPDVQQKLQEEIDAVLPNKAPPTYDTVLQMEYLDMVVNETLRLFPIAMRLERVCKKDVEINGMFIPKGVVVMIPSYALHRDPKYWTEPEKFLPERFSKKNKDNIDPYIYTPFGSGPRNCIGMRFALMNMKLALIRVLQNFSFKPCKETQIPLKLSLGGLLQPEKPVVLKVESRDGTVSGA
Cytochrome P450 2C19 (Homo sapiens), sequence (P33261 whole entry, looked up): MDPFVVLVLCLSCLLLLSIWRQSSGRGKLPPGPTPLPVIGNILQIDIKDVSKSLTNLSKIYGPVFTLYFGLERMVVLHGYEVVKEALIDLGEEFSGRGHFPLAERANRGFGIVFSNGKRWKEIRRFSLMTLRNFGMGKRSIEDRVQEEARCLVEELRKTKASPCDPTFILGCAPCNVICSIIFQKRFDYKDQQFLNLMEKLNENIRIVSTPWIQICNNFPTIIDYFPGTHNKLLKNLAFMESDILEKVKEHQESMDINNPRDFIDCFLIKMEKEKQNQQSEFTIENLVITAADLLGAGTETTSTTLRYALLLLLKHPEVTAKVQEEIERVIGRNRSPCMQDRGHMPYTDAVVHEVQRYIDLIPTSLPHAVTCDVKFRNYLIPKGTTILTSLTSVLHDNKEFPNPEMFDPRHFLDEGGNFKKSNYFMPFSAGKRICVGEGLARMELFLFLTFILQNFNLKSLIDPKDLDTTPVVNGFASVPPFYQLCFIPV

CNC(=O)[C@H]1O[C@@H](n2cnc3c(NCc4cc(Cl)ccc4OCc4cc(C)no4)ncnc32)[C@H](O)[C@@H]1N
not listed: [10]
inactive: all other assays above

CN1CCCC1=O
active: [1] 31.5 µM
not listed: [5]
inactive: all other assays above

O=c1c(O)c(-c2ccc(O)c(O)c2)oc2cc(O)cc(O)c12
active: [1] 0.806 µM | [7] 50 µM
inactive: all other assays above

CC=Cc1ccc(O)c(OC)c1
inactive: all assays above

O=[N+]([O-])C(CO)(CO)CO
active: [1] 28.6 µM
inactive: all other assays above

Cc1cc(=O)[nH]c(=S)[nH]1
active: [1] 50 µM
not listed: [10]
inactive: all other assays above

COc1ccc(C)cc1N
not listed: [10]
inactive: all other assays above

NCCO
inactive: all assays above

CC1=C(/C=C/C(C)=C/C=C/C(C)=C/CO)C(C)(C)CCC1
inactive: [1] | [2] | [5] | [9]
active: [3] 43.5 µM | [4] 52.2 µM | [6] 52.2 µM | [7] 15.5 µM | [8] 23.6 µM

Nc1nc(N)c2nc(CNc3ccc(C(=O)N[C@@H](CCC(=O)O)C(=O)O)cc3)cnc2n1
active: [1] 0.0998 µM | [6] 0.098 µM
not listed: [10]
inactive: all other assays above

Nc1ccc(S(=O)(=O)c2ccc(N)cc2)cc1
active: [10] 32.4 µM | [6] 5.9 µM
not listed: [3]
inactive: all other assays above

COc1cc(S(=O)(=O)O)c(C)cc1N=Nc1c(O)ccc2cc(S(=O)(=O)O)ccc12
not listed: [10]
inactive: all other assays above

CCCCCCCCCCCCCCCC
active: [1] 50 µM
inactive: all other assays above

COc1ccc2c(c1)c(CC(=O)O)c(C)n2C(=O)c1ccc(Cl)cc1
active: [6] 21.3 µM
inactive: all other assays above

CC(C)c1ccc(C(=O)N=C(N)N)cc1S(C)(=O)=O
active: [1] 0.452 µM | [2] 0.409 µM | [3] 13.1 µM | [4] 0.578 µM | [7] 0.297 µM | [8] 9.24 µM | [9] 0.545 µM
inactive: [5] | [6]

CCCCN(CCCC)CCCC
inactive: all assays above

O=C(O)CCCCC(=O)O
inactive: all assays above

CNCc1cc(F)ccc1Oc1ccc(Cl)c(Cl)c1
active: [3] 94 µM | [5] 92.6 µM | [6] 73.8 µM | [7] 75.5 µM | [9] 77 µM
inactive: [1] | [2] | [4]

Cc1ccc2ncccc2c1
not listed: [10]
inactive: all other assays above

Cc1cc(NC(=O)C(=O)O)cc(C)c1Oc1ccc(O)c2c1CCC2
active: [1] 0.00228 µM | [3] 0.618 µM | [6] 1.2 µM | [7] 0.00589 µM | [8] 13.8 µM
inactive: [2] | [4] | [5] | [9]

CCCCCCCCCCC
not listed: [10]
inactive: all other assays above

Cc1ccccc1Cl
not listed: [10]
inactive: all other assays above

Nc1ccc2c(c1)C(=O)c1ccccc1C2=O
active: [1] 4.96 µM | [4] 3.97 µM | [5] 1.04 µM | [6] 14.3 µM | [7] 29 µM | [9] 20.9 µM
inactive: [2] | [3] | [8]

Cc1cccc(Nc2cc(Cl)nc(SCC(=O)O)n2)c1C
inactive: [1] | [2] | [5] | [9]
active: [3] 50 µM | [4] 50 µM | [6] 22.3 µM | [7] 4.63 µM

CCCCCCCCCCCCCO
not listed: [10]
inactive: all other assays above

O=C(O)Cc1ccccc1Nc1c(Cl)cccc1Cl
active: [1] 2.69 µM | [3] 5.86 µM | [6] 11.8 µM
not listed: [8] | [10]
inactive: all other assays above

FC(F)(F)C(F)(F)C(F)(F)C(F)(F)C(F)(F)C(F)(F)CCI
not listed: [10]
inactive: all other assays above

CCCCCCC(=O)OCC
active: [1] 23 µM | [3] 8.96 µM
not listed: [10]
inactive: all other assays above

CC(=O)OC/C=C(\C)CCC=C(C)C
not listed: [10]
inactive: all other assays above

CN1CCN(Cc2cc(-c3ccc4[nH]c(=O)oc4c3)co2)[C@@H](c2ccc(F)cc2)C1
active: [1] 65.7 µM | [5] 88 µM | [6] 50 µM | [7] 78.5 µM
not listed: [10]
inactive: all other assays above

Nc1ccccc1N
inactive: [2] | [9]
active: [1] 2.19 µM | [3] 71.8 µM | [4] 78.3 µM | [5] 71 µM | [6] 73.1 µM | [7] 66.5 µM

CN[C@H]1CC[C@@H](c2ccc(Cl)c(Cl)c2)c2ccc(S(N)(=O)=O)cc21
active: [5] 34.1 µM | [6] 13 µM | [7] 21.4 µM | [8] 89.2 µM | [9] 63 µM
inactive: [1] | [2] | [3] | [4]

CCOC(=O)C(C)(C)Oc1ccc(Cl)cc1
active: [7] 27.6 µM
not listed: [3] | [8] | [10]
inactive: all other assays above

CCCCC(CC)COC(=O)CC(C(=O)OCC(CC)CCCC)S(=O)(=O)O (stereo not given)
inactive: [7]
active: [1] 15.8 µM | [2] 81.6 µM | [3] 89.9 µM | [4] 15.8 µM | [5] 88.1 µM | [6] 76.5 µM | [9] 71.9 µM

CC(C)(C)c1cc(O)c(C(C)(C)C)cc1O
active: [2] 81.1 µM | [9] 50 µM

CCCCc1ccc2c(n1)[C@@H](c1ccc(OC)cc1C[C@H](C)C(=O)O)[C@H](C(=O)O)[C@H]2c1ccc2c(c1)OCO2
not listed: [10]
inactive: all other assays above

NCC1(Cc2noc(=O)[nH]2)CCCCC1
not listed: [10]
inactive: all other assays above

C[C@]12C=CC(=O)C=C1CC[C@@H]1[C@@H]2C(=O)C[C@@]2(C)[C@H]1CC[C@]2(O)C(=O)CO
inactive: [2] | [9]

CC(=O)Oc1ccccc1C(=O)O
active: [1] 50 µM
not listed: [10]
inactive: all other assays above

Clc1cc(Cl)c(Cl)cc1Cl
not listed: [10]
inactive: all other assays above

Oc1ccc2ccccc2c1N=Nc1ccccc1
active: [1] 0.232 µM | [3] 9.92 µM | [4] 9.55 µM | [5] 9.92 µM | [6] 21.5 µM | [7] 27.1 µM | [8] 1.81 µM
inactive: [2] | [9]

Cc1ccc(N(C)C)cc1
active: [1] 23.9 µM
not listed: [10]
inactive: all other assays above

C1CCC(SSC2CCCCC2)CC1
not listed: [10]
inactive: all other assays above

CCCCCCCCCCO
not listed: [10]
inactive: all other assays above

NS(=O)(=O)c1cc2c(cc1Cl)NCNS2(=O)=O
not listed: [1]
inactive: all other assays above

CCOc1ccc2c(c1)C(C)=CC(C)(C)N2
active: [1] 13 µM | [6] 30 µM | [8] 1.73 µM
not listed: [3] | [10]
inactive: all other assays above
